Test [1] addresses Dual specificity protein kinase CLK3 (Homo sapiens) (UniProt P49761). The settings on record: at 1 µM.
The target in test [2] is Dual specificity tyrosine-phosphorylation-regulated kinase 1A (Homo sapiens) (UniProt Q13627). The settings on record: at 0.1 µM.
Test [3] shares this target. The settings on record: at 1 µM.
For test [4], the target named is Dual specificity tyrosine-phosphorylation-regulated kinase 1B (Homo sapiens) (UniProt Q9Y463). To be noted: at 0.1 µM.
Test [5] has the same target. To be noted: at 1 µM.
For test [6], the target named is T1, Dual specificity tyrosine-phosphorylation-regulated kinase 2 (Homo sapiens) (UniProt Q92630).
T1 sequence (whole entry): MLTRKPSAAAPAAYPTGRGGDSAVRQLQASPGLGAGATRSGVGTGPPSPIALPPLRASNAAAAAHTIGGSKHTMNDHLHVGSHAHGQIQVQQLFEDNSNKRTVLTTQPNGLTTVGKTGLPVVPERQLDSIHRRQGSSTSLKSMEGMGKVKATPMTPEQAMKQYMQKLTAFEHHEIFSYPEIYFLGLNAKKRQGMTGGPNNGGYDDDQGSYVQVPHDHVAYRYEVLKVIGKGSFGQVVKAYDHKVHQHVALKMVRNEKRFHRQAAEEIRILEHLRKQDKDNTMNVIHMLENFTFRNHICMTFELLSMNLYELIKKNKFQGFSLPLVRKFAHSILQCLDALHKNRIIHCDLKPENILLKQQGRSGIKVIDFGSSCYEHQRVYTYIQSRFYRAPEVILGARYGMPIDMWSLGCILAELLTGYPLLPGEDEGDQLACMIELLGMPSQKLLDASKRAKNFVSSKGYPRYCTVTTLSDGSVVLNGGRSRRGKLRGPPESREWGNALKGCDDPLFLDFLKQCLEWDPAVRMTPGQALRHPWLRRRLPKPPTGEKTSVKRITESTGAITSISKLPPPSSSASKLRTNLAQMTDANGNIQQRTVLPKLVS
To be noted: at 0.1 µM.

Test [7] concerns the target T1, Dual specificity tyrosine-phosphorylation-regulated kinase 2 (Homo sapiens). To be noted: at 1 µM.
Test [8] addresses Glycogen synthase kinase-3 alpha (Homo sapiens) (UniProt P49840). The settings on record: at 0.1 µM.
The target is the same in test [9]. The settings on record: at 1 µM.
Test [10] concerns the target Glycogen synthase kinase-3 beta (Homo sapiens) (UniProt P49841). To be noted: at 0.1 µM.
The target is the same in test [11]. The settings on record: at 1 µM.
In test [12] the target is Homeodomain-interacting protein kinase 1 (Homo sapiens) (UniProt Q86Z02). To be noted: at 0.1 µM.
Homeodomain-interacting protein kinase 1 (Homo sapiens), sequence (Q86Z02 whole entry, looked up): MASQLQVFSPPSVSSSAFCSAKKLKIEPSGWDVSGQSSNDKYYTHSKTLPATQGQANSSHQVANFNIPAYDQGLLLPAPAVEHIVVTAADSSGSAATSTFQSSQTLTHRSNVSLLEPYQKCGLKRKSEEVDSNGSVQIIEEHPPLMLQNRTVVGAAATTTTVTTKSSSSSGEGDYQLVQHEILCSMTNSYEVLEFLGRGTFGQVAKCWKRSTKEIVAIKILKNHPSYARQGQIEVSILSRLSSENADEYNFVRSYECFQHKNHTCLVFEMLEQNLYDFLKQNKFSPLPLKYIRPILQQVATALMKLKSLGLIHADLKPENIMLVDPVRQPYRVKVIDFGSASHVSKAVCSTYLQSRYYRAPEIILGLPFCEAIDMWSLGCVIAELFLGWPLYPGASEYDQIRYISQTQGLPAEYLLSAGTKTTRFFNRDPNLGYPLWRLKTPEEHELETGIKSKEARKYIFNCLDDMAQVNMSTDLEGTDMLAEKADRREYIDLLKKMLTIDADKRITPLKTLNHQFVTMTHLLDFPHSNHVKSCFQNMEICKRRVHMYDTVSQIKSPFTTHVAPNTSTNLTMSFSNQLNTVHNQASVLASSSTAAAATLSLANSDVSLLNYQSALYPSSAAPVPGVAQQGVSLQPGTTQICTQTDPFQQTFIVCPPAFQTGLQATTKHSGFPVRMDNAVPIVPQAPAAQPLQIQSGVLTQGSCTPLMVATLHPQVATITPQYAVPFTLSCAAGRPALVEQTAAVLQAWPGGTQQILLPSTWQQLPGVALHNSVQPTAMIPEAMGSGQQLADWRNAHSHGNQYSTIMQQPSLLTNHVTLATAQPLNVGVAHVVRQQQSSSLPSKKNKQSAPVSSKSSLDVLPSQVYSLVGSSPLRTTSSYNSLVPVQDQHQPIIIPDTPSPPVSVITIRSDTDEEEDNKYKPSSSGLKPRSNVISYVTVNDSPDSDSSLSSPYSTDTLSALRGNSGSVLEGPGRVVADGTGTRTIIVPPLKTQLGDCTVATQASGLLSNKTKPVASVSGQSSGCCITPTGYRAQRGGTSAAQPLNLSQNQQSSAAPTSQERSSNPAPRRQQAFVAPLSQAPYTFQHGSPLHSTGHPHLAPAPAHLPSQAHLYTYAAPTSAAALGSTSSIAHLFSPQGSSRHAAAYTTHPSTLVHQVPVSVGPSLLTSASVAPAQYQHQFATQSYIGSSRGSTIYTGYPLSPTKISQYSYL
Test [13] shares this target. To be noted: at 1 µM.
Test [14] addresses T2, Homeodomain-interacting protein kinase 4 (Homo sapiens) (UniProt Q8NE63).
T2 sequence (whole entry): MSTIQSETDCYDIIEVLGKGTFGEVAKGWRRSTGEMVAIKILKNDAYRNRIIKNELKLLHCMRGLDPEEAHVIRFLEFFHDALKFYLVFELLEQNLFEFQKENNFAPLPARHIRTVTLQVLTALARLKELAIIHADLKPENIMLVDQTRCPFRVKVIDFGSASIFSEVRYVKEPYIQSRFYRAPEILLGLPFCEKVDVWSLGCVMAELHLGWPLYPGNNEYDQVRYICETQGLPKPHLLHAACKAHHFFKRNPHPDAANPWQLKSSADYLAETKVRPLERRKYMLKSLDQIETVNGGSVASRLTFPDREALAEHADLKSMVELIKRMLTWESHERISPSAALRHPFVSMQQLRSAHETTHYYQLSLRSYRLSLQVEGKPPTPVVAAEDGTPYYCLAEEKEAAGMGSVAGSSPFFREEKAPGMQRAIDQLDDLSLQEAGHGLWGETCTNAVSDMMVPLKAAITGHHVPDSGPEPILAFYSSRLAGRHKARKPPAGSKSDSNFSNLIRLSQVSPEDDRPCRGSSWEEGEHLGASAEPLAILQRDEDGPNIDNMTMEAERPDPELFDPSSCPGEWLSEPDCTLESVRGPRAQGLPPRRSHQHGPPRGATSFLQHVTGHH
The settings on record: at 0.1 µM.

The target in test [15] is T2, Homeodomain-interacting protein kinase 4 (Homo sapiens). To be noted: at 1 µM.
In test [16] the target is Mitogen-activated protein kinase 9 (Homo sapiens) (UniProt P45984). The settings on record: at 0.1 µM.
Mitogen-activated protein kinase 9 (Homo sapiens), sequence (P45984 whole entry, looked up): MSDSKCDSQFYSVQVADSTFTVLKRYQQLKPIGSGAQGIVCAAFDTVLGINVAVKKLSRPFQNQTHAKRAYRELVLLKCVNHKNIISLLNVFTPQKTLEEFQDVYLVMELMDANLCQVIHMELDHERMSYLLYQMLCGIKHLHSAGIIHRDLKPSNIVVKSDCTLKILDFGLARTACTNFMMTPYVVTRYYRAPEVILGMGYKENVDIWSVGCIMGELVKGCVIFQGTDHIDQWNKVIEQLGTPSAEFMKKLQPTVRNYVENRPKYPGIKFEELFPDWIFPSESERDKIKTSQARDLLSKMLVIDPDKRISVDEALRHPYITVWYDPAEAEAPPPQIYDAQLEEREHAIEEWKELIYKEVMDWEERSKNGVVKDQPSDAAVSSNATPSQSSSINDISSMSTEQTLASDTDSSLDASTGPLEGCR
Test [17] has the same target. To be noted: at 1 µM.
Test [18] has as its target Mitogen-activated protein kinase 1 (Homo sapiens) (UniProt P28482). The settings on record: at 0.1 µM.
Test [19] has the same target. The settings on record: at 1 µM.
For test [20], the target named is Mitogen-activated protein kinase 3 (Homo sapiens) (UniProt P27361). The settings on record: at 0.1 µM.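 Further: each value is a mean inhibition figure.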
Mitogen-activated protein kinase 3 (Homo sapiens), sequence (P27361 whole entry): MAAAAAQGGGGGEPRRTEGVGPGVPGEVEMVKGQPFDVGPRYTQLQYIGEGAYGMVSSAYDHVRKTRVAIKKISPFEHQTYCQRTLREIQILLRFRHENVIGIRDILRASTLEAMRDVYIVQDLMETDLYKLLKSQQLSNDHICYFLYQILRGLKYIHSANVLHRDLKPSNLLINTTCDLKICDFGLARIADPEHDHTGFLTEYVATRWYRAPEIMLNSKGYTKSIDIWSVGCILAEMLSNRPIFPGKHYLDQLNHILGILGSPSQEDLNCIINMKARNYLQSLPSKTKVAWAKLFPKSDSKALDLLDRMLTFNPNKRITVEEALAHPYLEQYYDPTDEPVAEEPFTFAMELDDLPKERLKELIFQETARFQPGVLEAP

Dual specificity tyrosine-phosphorylation-regulated kinase 1B (Homo sapiens), sequence (Q9Y463 whole entry, looked up): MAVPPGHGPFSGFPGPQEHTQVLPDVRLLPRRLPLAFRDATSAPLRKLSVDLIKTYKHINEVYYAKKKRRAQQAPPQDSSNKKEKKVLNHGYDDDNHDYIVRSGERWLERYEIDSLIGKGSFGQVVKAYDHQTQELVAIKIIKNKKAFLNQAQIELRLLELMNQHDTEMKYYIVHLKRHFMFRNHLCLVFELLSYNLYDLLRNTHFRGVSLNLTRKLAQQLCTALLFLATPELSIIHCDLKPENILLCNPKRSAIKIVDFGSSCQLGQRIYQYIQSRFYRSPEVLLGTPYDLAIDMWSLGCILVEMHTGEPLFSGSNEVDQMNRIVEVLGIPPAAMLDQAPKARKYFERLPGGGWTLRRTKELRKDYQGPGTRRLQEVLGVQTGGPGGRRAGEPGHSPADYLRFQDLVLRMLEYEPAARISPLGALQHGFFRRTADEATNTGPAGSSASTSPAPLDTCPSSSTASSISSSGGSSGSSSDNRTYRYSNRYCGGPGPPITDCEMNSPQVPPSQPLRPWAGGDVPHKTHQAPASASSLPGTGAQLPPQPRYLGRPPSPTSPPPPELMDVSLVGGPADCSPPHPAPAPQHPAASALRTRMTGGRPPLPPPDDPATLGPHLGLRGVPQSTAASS
Glycogen synthase kinase-3 alpha (Homo sapiens), sequence (P49840 2-483 limits assumed): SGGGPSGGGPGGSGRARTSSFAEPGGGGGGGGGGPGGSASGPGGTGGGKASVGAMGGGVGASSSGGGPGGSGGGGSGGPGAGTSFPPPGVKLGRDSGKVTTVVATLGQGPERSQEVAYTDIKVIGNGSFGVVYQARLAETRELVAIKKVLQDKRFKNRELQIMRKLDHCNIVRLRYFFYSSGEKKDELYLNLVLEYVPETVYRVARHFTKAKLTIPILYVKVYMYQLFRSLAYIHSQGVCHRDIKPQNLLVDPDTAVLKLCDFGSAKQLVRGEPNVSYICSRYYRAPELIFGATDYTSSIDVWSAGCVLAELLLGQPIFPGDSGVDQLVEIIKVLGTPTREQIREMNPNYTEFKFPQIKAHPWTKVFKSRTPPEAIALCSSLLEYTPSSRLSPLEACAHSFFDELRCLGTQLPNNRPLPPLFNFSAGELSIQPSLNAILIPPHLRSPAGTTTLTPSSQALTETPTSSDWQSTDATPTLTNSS
Dual specificity protein kinase CLK3 (Homo sapiens), sequence (P49761 whole entry, looked up): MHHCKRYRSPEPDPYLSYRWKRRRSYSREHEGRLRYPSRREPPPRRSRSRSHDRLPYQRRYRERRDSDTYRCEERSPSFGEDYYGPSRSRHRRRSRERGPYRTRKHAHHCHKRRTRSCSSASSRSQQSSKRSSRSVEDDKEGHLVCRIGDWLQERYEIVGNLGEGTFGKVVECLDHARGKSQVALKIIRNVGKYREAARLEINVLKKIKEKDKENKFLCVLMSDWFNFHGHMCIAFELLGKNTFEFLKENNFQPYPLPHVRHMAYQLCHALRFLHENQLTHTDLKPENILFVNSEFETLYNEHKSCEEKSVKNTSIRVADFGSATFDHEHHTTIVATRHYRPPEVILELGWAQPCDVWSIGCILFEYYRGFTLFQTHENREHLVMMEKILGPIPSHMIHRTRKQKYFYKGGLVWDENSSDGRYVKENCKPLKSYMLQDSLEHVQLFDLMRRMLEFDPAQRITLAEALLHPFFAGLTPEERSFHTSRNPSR
Glycogen synthase kinase-3 beta (Homo sapiens), sequence (P49841 whole entry, looked up): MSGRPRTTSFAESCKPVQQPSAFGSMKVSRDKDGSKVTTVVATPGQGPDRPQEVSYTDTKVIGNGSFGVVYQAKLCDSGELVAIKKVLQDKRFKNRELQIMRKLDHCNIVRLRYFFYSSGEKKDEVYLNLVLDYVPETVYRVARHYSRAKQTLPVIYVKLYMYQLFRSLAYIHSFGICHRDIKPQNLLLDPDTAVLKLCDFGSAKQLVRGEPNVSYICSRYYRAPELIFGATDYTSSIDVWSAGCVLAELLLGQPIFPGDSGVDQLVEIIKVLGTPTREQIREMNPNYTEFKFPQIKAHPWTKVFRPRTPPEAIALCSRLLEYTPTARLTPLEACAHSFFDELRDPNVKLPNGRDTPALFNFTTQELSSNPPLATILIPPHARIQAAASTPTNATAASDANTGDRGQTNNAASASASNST
Mitogen-activated protein kinase 1 (Homo sapiens), sequence (P28482 whole entry): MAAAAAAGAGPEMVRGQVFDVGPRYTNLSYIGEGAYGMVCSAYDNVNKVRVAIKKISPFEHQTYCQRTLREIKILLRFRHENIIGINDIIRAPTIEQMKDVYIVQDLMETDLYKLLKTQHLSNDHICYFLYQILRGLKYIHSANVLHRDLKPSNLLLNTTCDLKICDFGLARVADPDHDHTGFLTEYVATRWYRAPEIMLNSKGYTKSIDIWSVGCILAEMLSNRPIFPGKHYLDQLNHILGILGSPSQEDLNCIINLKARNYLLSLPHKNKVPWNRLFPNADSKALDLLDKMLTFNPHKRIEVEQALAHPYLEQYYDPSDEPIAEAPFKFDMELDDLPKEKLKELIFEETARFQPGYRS

What is called inhibition is the change of the read-out against control, counted positive when it falls. Consider `COc1cc2ncn(-c3cc(OCc4ccccc4C(F)(F)F)c(C(C)=O)s3)c2cc1OC`, for which the inhibition in test [1] was 1.08%; in test [2], 1.88%; in [3] it was 2.83%; in [4], -0.72%; in [5], 0.32%; in test [6], 1.35%. The inhibition was 1.43% in test [7]; 1.6% in [8]; 3.73% in test [9]; 1.43% in [10]; 2.85% in test [11]; -0.68% in [12]. For the same compound, the inhibition in test [13] amounted to 4.77%; in test [14] it was 3.23%; in test [15], 7.24%; in test [16], 0.67%; in test [17], 0.69%; in [18], 5.64%. Besides, the figures for the inhibition in [19] and in test [20] were 5.81% and 3.61%, respectively.
On to `CCc1ccc(Oc2nccc(-c3c(-c4ccc(F)cc4)ncn3C3CCNCC3)n2)cc1`, for which the inhibition in test [1] is 0.51%; in [2] it was 0.92%; in test [3] it was 1.59%; in test [4], -0.38%; in test [5], 1.04%; in test [6], 4.87%. Further, the inhibition in test [7] was 4.71%; in test [8], 3.69%; in test [9], 7.13%; in [10] it was 2.44%; in test [11], 7.29%; in test [12], -2.3%. Besides, the inhibition in [13] stood at 1.77%; in test [14], 0.48%; in test [15] it was 2.99%; in [18], 6.77%; in [19] it was 11.6%; in test [20], 5.92%.
As to `COc1cc(N2CCN(C(C)C)CC2)ccc1Nc1nc(Nc2ccc(F)cc2C(=O)NC[C@@H](O)CO)c2cc[nH]c2n1`, the inhibition in test [1] was 4.1%; in [2] it was 0.93%; in [3], 12.7%; in [4], -2.96%; in test [5], 12%; in test [6] it was 3.04%. Moreover, the inhibition is 5.79% in test [7]; -1.27% in test [8]; 0.1% in test [9]; -0.78% in [10]; -0.58% in test [11]; 9.42% in test [12]. The inhibition was found to be 46.1% in test [13]; 32.3% in [14]; 69.8% in test [15]; 14.9% in [16]; 57.4% in test [17]; 0.55% in test [18]. The inhibition in [19] stood at 7.31%; in [20], 6.47%.
In the case of `COc1cc(Nc2ncc(-c3ccccc3)o2)cc(OC)c1OC`, the inhibition is 0.88% in [1]; 1.8% in test [2]; 6.39% in test [3]; 1.65% in [4]; 3.72% in test [5]; -2.15% in test [6]. The inhibition in [7] was -1.69%; in [8] it was 5.71%; in test [9], 34.4%; in test [10], 5.44%; in [11] it was 35.8%; in [13], 11.2%. The inhibition in test [14] is 0.61%; in [15] it was 3.87%; in test [16], -3.91%; in test [17] it was -3.35%; in test [18], -2.3%; in [19], -1.83%. Moreover, the inhibition in test [20] is 0.83%.
For `COc1ccc2cc(-c3c(-c4ccncc4)nc(-c4ccc([S+](C)[O-])cc4C)n3C)ccc2c1` (stereo not given), the inhibition is 2.67% in [1]; 2% in test [2]; 7.26% in [3]; 2.45% in test [4]; 6.41% in test [5]; -0.45% in test [6]. The inhibition stood at 0% in test [7]; 7.28% in test [8]; 15.4% in test [9]; 5.99% in test [10]; 14.7% in test [11]; 3.05% in [12]. Also, the inhibition in [13] was 6.01%; in test [14] it was 2.25%; in test [15] it was 5.99%; in test [16], 0.79%; in [17], 8.03%; in test [18], -0.46%. Also, the inhibition in test [19] was -2.44%; in test [20] it was 0.3%.
For the compound `O=C(Nc1n[nH]c2cc(-c3cc(F)ccc3F)ccc12)C1CC1`, the inhibition was 1.26% in test [1]; 2.37% in test [2]; 4.39% in test [3]; -0.4% in [4]; -0.93% in test [5]; 2.2% in test [6]. Further, the inhibition in [7] is 3.59%; in test [8] it was 7.07%; in [9], 30.4%; in [12], -1.3%; in [13], 1.85%; in test [14] it was -0.9%. Also, the inhibition in test [15] came to 3.56%; in [16], 4.38%; in test [17], 6.23%; in [18], 2.24%; in test [19], 4.09%; in [20], 4.01%.
For `Cc1nnc(-c2ccc(C)c(-c3ccc(C(=O)NCc4ccc(Cl)cc4)cc3)c2)o1`, the inhibition in [1] is -1.79%; in [2], 0.32%; in [3] it was 0.5%; in test [4], -2.54%; in test [5], -4.08%; in test [6] it was 2.1%. The inhibition in test [7] is 3.03%; in test [8] it was 0.36%; in test [9], 9.75%; in [10], -0.31%; in test [11], 4.25%; in [12], -2.88%. In addition, the inhibition in test [13] was -3.98%; in test [14], -0.69%; in test [15], 0.29%; in [16] it was 4.09%; in [17], 4.44%; in test [18] it was 8.3%. Besides, the inhibition in test [19] came out at 4.45%; in test [20], 2.96%.
